{"source": "paper PMC7862700", "about": "“An all-to-all approach to the identification of sequence-specific readers for epigenetic DNA modifications on cytosine”", "assay_in_all_cases": "DAPPL (digital affinity profiling via proximity ligation, sequencing); 10 mM Tris-HCl pH 7.5, 50 mM NaCl, 1 mM DTT, 4% glycerol, room temperature, 30 min; GST-TFs on glutathione beads, 16-mer random dsDNA library, 0.1% formaldehyde crosslink after washing; high values mean tight binding", "key": {"FLI1": {"target": "T1, FLI1 (Homo sapiens, UniProt Q01543 1-452)", "T1 sequence": "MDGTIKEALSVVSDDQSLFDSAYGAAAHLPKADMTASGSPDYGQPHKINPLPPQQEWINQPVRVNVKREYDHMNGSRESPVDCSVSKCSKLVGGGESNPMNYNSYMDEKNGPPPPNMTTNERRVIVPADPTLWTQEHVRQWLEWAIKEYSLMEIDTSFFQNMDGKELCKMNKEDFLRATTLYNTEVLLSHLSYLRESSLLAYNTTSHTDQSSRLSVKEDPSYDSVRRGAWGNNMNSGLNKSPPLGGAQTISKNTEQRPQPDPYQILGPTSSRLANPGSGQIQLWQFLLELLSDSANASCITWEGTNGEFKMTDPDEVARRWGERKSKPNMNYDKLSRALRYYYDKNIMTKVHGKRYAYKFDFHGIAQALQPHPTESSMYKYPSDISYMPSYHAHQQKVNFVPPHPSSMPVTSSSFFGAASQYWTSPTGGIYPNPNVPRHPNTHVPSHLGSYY", "settings": "protein: recombinant; tags: N-terminal GST; dsDNA, one strand shown", "how_it_was_run": "(§1)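 A tag-only sample was pooled with DNA-barcoded human transcription factors that had been expressed in yeast as GST fusions and captured on glutathione beads. The pools were incubated for 30 min at room temperature with 200 nmole of a random double-stranded 16-mer DNA library in Tris/NaCl/DTT/glycerol buffer, then washed, crosslinked with 0.1% formaldehyde, proximity-ligated (BsaI/T4 ligase, 1 h, 37 °C), PCR-amplified and sequenced on an Illumina NextSeq500. Binding signal is each hexamer's read frequency for a factor divided by its frequency for the tag-only sample.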"}, "ELK1": {"target": "T2, ELK1 (Homo sapiens, UniProt P19419 1-428)", "T2 sequence": "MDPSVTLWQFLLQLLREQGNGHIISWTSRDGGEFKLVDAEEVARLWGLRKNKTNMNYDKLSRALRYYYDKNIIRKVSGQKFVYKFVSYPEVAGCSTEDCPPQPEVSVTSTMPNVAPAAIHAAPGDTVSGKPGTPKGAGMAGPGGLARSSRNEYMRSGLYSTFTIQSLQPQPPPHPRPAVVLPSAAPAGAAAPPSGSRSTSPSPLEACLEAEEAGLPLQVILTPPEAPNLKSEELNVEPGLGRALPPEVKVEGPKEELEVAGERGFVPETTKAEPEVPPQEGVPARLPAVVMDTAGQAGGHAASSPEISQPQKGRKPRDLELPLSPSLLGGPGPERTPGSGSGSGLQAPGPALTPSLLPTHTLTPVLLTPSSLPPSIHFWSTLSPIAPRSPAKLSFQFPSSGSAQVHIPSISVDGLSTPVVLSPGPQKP", "settings": "protein: recombinant; tags: N-terminal GST; dsDNA, one strand shown", "how_it_was_run": "as §1"}, "GABPA": {"target": "T3, GABPA (Homo sapiens, UniProt Q06546 1-454)", "T3 sequence": "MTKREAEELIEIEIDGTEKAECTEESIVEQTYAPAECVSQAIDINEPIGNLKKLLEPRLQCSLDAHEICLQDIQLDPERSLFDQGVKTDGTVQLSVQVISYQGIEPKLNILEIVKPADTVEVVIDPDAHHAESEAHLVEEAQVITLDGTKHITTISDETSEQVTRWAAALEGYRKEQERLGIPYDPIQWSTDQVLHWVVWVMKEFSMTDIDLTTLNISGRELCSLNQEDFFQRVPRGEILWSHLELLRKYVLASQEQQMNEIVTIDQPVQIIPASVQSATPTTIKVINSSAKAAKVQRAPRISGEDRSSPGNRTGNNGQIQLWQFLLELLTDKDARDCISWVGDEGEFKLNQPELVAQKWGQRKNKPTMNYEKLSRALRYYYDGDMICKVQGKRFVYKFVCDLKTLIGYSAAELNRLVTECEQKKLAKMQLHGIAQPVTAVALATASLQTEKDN", "settings": "protein: recombinant; tags: N-terminal GST; dsDNA, one strand shown", "how_it_was_run": "as §1"}, "ERG": {"target": "T4, ERG (Homo sapiens, UniProt P11308 1-479)", "T4 sequence": "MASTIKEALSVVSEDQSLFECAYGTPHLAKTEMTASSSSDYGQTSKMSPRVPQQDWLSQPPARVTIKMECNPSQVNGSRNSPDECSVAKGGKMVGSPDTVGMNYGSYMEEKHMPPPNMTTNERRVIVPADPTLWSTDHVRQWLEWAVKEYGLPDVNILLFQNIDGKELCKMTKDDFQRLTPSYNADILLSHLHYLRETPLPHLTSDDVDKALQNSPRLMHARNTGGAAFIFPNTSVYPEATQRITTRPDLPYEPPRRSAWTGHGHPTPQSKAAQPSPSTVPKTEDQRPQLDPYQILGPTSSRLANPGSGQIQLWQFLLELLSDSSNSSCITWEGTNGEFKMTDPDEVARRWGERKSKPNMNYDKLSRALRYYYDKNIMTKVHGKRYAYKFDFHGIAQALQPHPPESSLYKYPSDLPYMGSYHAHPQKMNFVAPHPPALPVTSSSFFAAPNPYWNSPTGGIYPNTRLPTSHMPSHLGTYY", "settings": "protein: recombinant; tags: N-terminal GST; dsDNA, one strand shown", "how_it_was_run": "as §1"}, "ELF1": {"target": "ELF1 (Homo sapiens, UniProt P32519 1-619)", "sequence (P32519 whole entry)": "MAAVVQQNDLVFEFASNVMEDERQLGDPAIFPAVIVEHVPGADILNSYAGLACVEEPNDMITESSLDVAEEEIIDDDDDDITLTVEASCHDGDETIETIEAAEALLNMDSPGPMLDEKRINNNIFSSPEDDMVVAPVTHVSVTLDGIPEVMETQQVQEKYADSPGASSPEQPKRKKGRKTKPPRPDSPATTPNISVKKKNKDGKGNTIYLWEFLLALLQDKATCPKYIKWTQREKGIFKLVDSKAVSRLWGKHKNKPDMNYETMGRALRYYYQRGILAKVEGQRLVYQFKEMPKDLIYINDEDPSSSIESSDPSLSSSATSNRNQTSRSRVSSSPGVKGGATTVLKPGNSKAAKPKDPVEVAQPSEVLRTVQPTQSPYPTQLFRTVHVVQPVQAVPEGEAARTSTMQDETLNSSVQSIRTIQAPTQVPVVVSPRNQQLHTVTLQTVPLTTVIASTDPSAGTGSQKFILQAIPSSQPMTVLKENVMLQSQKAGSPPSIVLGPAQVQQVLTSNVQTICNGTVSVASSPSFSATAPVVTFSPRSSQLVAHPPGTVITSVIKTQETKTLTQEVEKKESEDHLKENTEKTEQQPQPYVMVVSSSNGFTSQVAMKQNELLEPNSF", "settings": "protein: recombinant; tags: N-terminal GST; dsDNA, one strand shown", "how_it_was_run": "as §1"}, "EHF": {"target": "T5, EHF (Homo sapiens, UniProt Q9NZC4 1-300)", "T5 sequence": "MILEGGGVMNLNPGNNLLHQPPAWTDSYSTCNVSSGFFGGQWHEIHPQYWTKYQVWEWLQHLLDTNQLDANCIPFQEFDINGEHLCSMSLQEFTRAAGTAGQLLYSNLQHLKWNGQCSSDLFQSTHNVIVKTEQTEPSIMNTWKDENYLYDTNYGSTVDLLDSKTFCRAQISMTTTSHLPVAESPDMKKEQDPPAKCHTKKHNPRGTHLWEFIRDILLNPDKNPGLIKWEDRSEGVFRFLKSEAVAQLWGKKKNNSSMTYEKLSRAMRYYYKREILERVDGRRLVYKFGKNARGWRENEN", "settings": "protein: recombinant; tags: N-terminal GST; dsDNA, one strand shown", "how_it_was_run": "as §1"}, "SPI1": {"target": "SPI1 (Homo sapiens, UniProt P17947 1-270)", "settings": "protein: recombinant; tags: N-terminal GST; dsDNA, one strand shown", "how_it_was_run": "as §1"}, "SPIB": {"target": "SPIB (Homo sapiens, UniProt Q01892 1-262)", "sequence (Q01892 whole entry)": "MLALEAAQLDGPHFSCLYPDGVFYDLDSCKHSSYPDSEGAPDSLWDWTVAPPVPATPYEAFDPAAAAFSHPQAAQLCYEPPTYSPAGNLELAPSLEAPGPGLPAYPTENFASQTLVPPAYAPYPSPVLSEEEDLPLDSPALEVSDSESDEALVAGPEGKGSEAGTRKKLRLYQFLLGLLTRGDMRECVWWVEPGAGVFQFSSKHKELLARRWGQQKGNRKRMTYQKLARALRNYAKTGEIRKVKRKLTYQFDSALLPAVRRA", "settings": "protein: recombinant; tags: N-terminal GST; dsDNA, one strand shown", "how_it_was_run": "as §1"}, "FEV": {"target": "T6, FEV (Homo sapiens, UniProt Q99581 1-238)", "T6 sequence": "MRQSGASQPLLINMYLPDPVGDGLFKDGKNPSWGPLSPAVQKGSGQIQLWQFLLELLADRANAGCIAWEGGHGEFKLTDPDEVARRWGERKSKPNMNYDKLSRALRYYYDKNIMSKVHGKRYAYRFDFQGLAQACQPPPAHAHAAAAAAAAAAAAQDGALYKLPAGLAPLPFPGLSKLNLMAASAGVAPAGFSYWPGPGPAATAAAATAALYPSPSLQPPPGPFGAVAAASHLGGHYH", "settings": "protein: recombinant; tags: N-terminal GST; dsDNA, one strand shown", "how_it_was_run": "as §1"}, "ETV5": {"target": "ETV5 (Homo sapiens, UniProt P41161 1-510)", "sequence (P41161 whole entry)": "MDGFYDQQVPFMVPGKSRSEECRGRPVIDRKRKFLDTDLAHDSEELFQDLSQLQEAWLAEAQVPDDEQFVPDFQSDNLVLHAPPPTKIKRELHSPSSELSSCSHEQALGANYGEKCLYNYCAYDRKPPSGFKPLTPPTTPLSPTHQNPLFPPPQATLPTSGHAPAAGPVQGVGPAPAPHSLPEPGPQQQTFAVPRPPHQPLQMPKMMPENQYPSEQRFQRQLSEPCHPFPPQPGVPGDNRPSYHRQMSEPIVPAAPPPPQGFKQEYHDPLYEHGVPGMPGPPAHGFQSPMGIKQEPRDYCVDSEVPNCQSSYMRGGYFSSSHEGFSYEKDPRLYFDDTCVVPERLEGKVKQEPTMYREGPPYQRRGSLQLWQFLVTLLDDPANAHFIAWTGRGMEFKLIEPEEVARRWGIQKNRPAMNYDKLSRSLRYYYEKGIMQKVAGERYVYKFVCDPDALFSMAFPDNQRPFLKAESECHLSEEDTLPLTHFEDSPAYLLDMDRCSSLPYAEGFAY", "settings": "protein: recombinant; tags: N-terminal GST; dsDNA, one strand shown", "how_it_was_run": "as §1"}, "HSF1": {"target": "HSF1 (Homo sapiens, UniProt Q00613 1-529)", "sequence (Q00613 whole entry)": "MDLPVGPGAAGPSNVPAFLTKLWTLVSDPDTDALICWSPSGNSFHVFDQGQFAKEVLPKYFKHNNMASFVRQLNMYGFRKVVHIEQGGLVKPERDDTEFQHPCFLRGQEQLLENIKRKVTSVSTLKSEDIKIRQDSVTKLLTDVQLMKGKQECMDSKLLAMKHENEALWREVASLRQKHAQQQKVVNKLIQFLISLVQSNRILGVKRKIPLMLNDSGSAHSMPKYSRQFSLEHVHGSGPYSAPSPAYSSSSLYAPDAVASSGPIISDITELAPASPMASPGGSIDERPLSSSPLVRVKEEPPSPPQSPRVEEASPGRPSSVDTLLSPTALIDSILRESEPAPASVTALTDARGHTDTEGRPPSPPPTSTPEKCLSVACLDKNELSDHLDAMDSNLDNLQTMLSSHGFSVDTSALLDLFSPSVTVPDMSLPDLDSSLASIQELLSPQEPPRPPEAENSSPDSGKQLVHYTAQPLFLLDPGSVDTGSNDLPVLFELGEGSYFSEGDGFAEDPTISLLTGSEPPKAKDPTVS", "settings": "protein: recombinant; tags: N-terminal GST; chain copies: 3; dsDNA, one strand shown", "how_it_was_run": "as §1"}, "SPIC": {"target": "T7, SPIC (Homo sapiens, UniProt Q8N5J4 1-248)", "T7 sequence": "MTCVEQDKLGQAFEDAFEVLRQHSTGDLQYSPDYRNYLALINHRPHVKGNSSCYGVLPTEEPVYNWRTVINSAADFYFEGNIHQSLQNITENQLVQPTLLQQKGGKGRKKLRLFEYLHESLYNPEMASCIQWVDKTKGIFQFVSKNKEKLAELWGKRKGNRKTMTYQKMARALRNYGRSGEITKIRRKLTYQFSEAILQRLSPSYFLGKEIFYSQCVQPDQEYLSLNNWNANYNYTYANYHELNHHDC", "settings": "protein: recombinant; tags: N-terminal GST; dsDNA, one strand shown", "how_it_was_run": "as §1"}, "ELF4": {"target": "ELF4 (Homo sapiens, UniProt Q99607 1-663)", "sequence (Q99607 whole entry)": "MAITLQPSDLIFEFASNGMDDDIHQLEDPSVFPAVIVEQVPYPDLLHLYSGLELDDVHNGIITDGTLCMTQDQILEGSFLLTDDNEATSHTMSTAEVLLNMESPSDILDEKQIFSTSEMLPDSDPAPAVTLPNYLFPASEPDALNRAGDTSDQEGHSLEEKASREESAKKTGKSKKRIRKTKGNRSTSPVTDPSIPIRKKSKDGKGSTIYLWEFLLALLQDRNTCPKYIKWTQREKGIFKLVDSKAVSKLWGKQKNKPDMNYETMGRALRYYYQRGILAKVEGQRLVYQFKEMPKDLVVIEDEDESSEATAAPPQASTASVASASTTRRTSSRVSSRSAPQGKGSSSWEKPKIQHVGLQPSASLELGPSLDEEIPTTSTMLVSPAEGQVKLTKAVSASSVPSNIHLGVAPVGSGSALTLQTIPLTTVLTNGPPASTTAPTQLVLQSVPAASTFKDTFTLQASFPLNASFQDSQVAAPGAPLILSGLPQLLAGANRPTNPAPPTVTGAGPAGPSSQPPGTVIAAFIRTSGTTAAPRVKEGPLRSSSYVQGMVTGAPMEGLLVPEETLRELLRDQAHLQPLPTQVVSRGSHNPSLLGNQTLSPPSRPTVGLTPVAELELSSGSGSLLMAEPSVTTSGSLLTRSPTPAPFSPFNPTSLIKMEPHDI", "settings": "protein: recombinant; tags: N-terminal GST; dsDNA, one strand shown", "how_it_was_run": "as §1"}, "ELK4": {"target": "T8, ELK4 (Homo sapiens, UniProt P28324-2 1-405)", "T8 sequence": "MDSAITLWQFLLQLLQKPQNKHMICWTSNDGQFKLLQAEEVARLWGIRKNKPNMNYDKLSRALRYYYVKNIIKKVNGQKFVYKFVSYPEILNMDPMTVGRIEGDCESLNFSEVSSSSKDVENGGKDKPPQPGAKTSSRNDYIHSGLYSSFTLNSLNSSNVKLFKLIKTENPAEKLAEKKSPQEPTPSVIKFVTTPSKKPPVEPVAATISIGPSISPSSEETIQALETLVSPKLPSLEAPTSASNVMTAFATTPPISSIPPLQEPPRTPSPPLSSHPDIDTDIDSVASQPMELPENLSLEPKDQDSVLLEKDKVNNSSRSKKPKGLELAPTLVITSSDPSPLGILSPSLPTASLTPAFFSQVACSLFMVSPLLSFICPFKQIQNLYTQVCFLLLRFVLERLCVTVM", "settings": "protein: recombinant; tags: N-terminal GST; dsDNA, one strand shown", "how_it_was_run": "as §1"}, "ETV2": {"target": "T9, ETV2 (Homo sapiens, UniProt O00321 1-342)", "T9 sequence": "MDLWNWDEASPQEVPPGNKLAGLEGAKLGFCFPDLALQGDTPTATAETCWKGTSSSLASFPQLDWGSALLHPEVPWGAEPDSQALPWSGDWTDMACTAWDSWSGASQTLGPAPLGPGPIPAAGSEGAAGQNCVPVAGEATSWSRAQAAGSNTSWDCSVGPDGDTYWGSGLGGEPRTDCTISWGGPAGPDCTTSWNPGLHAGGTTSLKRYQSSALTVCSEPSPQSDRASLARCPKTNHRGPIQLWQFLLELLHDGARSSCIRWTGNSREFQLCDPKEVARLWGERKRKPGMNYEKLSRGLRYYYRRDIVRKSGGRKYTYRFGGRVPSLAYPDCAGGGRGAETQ", "settings": "protein: recombinant; tags: N-terminal GST; dsDNA, one strand shown", "how_it_was_run": "as §1"}, "ELF3": {"target": "T10, ELF3 (Homo sapiens, UniProt P78545 1-371)", "T10 sequence": "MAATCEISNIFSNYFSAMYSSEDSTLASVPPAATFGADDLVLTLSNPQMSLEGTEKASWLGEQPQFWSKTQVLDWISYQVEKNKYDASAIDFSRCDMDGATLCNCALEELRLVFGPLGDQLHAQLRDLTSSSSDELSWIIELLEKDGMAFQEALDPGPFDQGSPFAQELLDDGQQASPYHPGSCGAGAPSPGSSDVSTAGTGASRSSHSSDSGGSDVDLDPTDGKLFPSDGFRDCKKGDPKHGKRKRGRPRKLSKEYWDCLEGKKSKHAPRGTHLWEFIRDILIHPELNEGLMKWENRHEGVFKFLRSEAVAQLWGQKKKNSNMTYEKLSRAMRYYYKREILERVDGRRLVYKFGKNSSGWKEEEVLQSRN", "settings": "protein: recombinant; tags: N-terminal GST; dsDNA, one strand shown", "how_it_was_run": "as §1"}, "CRX": {"target": "CRX (Homo sapiens, UniProt O43186 1-299)", "sequence (O43186 whole entry)": "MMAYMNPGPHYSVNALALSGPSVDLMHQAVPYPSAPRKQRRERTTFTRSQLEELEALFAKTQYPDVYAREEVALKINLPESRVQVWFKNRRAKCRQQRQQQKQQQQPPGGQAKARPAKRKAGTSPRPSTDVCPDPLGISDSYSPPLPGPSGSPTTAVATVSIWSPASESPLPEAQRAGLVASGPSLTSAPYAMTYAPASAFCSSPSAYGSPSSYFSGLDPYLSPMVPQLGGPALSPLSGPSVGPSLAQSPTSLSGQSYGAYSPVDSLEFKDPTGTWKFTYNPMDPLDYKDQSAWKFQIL", "settings": "protein: recombinant; tags: N-terminal GST; dsDNA, one strand shown", "how_it_was_run": "as §1"}, "ETV1": {"target": "ETV1 (Homo sapiens, UniProt P50549 1-477)", "sequence (P50549 whole entry)": "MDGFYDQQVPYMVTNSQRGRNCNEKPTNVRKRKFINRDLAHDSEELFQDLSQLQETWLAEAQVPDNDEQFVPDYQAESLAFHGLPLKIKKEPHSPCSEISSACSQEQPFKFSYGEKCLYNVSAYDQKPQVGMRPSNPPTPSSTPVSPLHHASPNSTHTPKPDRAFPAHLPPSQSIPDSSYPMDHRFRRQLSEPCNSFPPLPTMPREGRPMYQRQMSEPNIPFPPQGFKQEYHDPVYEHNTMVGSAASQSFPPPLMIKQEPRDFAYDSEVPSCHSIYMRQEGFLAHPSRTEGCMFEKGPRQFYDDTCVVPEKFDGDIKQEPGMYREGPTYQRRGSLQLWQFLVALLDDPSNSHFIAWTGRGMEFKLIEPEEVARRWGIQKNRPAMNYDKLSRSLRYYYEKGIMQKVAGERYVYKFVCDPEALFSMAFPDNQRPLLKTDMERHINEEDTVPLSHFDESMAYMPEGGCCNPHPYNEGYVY", "settings": "protein: recombinant; tags: N-terminal GST; dsDNA, one strand shown", "how_it_was_run": "as §1"}}}
{"sequence": "AATAGA", "values": [{"measurement": "binding signal", "setting": "FLI1", "value": "1.06 fold enrichment (6-mer frequency, TF over GST control)"}, {"measurement": "binding signal", "setting": "ELK1", "value": "1.09 fold enrichment (6-mer frequency, TF over GST control)"}, {"measurement": "binding signal", "setting": "GABPA", "value": "1.11 fold enrichment (6-mer frequency, TF over GST control)"}, {"measurement": "binding signal", "setting": "ERG", "value": "1.12 fold enrichment (6-mer frequency, TF over GST control)"}, {"measurement": "binding signal", "setting": "ELF1", "value": "1.09 fold enrichment (6-mer frequency, TF over GST control)"}, {"measurement": "binding signal", "setting": "EHF", "value": "1.08 fold enrichment (6-mer frequency, TF over GST control)"}, {"measurement": "binding signal", "setting": "SPI1", "value": "1.08 fold enrichment (6-mer frequency, TF over GST control)"}, {"measurement": "binding signal", "setting": "SPIB", "value": "1.05 fold enrichment (6-mer frequency, TF over GST control)"}, {"measurement": "binding signal", "setting": "FEV", "value": "1.07 fold enrichment (6-mer frequency, TF over GST control)"}, {"measurement": "binding signal", "setting": "ETV5", "value": "1.07 fold enrichment (6-mer frequency, TF over GST control)"}, {"measurement": "binding signal", "setting": "HSF1", "value": "1.34 fold enrichment (6-mer frequency, TF over GST control)"}, {"measurement": "binding signal", "setting": "SPIC", "value": "1.02 fold enrichment (6-mer frequency, TF over GST control)"}, {"measurement": "binding signal", "setting": "ELF4", "value": "1.07 fold enrichment (6-mer frequency, TF over GST control)"}, {"measurement": "binding signal", "setting": "ELK4", "value": "1.1 fold enrichment (6-mer frequency, TF over GST control)"}, {"measurement": "binding signal", "setting": "ETV2", "value": "1.13 fold enrichment (6-mer frequency, TF over GST control)"}, {"measurement": "binding signal", "setting": "ELF3", "value": "1.07 fold enrichment (6-mer frequency, TF over GST control)"}, {"measurement": "binding signal", "setting": "CRX", "value": "1.15 fold enrichment (6-mer frequency, TF over GST control)"}, {"measurement": "binding signal", "setting": "ETV1", "value": "1.07 fold enrichment (6-mer frequency, TF over GST control)"}]}
